# Source: PubChem BioAssay (NCI)
# Several values for one entry are separate records, joined by “and”; a condition that tells them apart may be missing. Equal entries are not always repeated. About 83,000 compounds went through this panel and 20% of them were active in at least one assay; those are over-represented in the sample as a whole.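 Treatment: one concentration, 48 hours, 96-well format. Scoring: percent growth, with anything below 10 considered active.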 Activity calls are given as the source filed them.
# Legend:
# Assay in all cases: NCI-60 one-dose screen, 48 h (100 = growth as untreated, 0 = no growth, -100 = all killed)
# EKVX NSCLC = test system: EKVX NSCLC
# SN12C renal = test system: SN12C renal
# UO-31 renal = test system: UO-31 renal
# TK-10 renal = test system: TK-10 renal
# ACHN renal = test system: ACHN renal
# CAKI-1 renal = test system: CAKI-1 renal
# A498 renal = test system: A498 renal
# CCRF-CEM leukemia = test system: CCRF-CEM leukemia
# MOLT-4 leukemia = test system: MOLT-4 leukemia
# SK-MEL-2 melanoma = settings: 10 µM unless noted
smiles,measurement,setting,value
S=c1nc[nH]c2nc[nH]c12,growth,EKVX NSCLC; 10 µM,89.9% (inactive)
same,growth,EKVX NSCLC; 50 µM,73.9% (inactive)
same,growth,SN12C renal; 10 µM,69.5% (inactive)
same,growth,SN12C renal; 50 µM,31.5% (inactive)
same,growth,UO-31 renal; 10 µM,34% (inactive)
same,growth,UO-31 renal; 50 µM,36.2% (inactive)
same,growth,TK-10 renal; 10 µM,33.1% (inactive)
same,growth,TK-10 renal; 750 µM,15.9% (inactive) and -6.1% (active)
same,growth,ACHN renal; 10 µM,50% (inactive)
same,growth,ACHN renal; 50 µM,20.5% (inactive)
same,growth,CAKI-1 renal; 10 µM,7.07% (active)
same,growth,CAKI-1 renal; 50 µM,21% (inactive)
same,growth,A498 renal; 10 µM,71.1% (inactive)
same,growth,A498 renal; 50 µM,47.5% (inactive)
same,growth,CCRF-CEM leukemia; 10 µM,13% (inactive)
same,growth,CCRF-CEM leukemia; 50 µM,16.8% (inactive)
same,growth,MOLT-4 leukemia; 10 µM,10.6% (inactive)
same,growth,MOLT-4 leukemia; 50 µM,13.3% (inactive)
CSc1nc(N)c(N)c(N)n1,growth,SK-MEL-2 melanoma,104% (inactive)
same,growth,EKVX NSCLC; 10 µM unless noted,105% (inactive)
same,growth,SN12C renal; 10 µM unless noted,99.4% (inactive)
same,growth,UO-31 renal; 10 µM unless noted,93% (inactive)
same,growth,TK-10 renal; 10 µM unless noted,111% (inactive)
same,growth,ACHN renal; 10 µM unless noted,110% (inactive)
same,growth,CAKI-1 renal; 10 µM unless noted,97.8% (inactive)
same,growth,CCRF-CEM leukemia; 10 µM unless noted,64.7% (inactive)
same,growth,MOLT-4 leukemia; 10 µM unless noted,83% (inactive)
CCNCc1ccccc1,growth,SK-MEL-2 melanoma,111% (inactive)
same,growth,EKVX NSCLC; 10 µM unless noted,111% (inactive)
same,growth,SN12C renal; 10 µM unless noted,104% (inactive)
same,growth,UO-31 renal; 10 µM unless noted,86.7% (inactive)
same,growth,TK-10 renal; 10 µM unless noted,100% (inactive)
same,growth,ACHN renal; 10 µM unless noted,110% (inactive)
same,growth,CAKI-1 renal; 10 µM unless noted,101% (inactive)
same,growth,A498 renal; 10 µM unless noted,97.4% (inactive)
same,growth,MOLT-4 leukemia; 10 µM unless noted,103% (inactive)
COc1ccc(/C=N/Nc2nc3ccccc3s2)cc1,growth,SK-MEL-2 melanoma,117% (inactive)
same,growth,EKVX NSCLC; 10 µM unless noted,67.4% (inactive)
same,growth,SN12C renal; 10 µM unless noted,89% (inactive)
same,growth,UO-31 renal; 10 µM unless noted,62.6% (inactive)
same,growth,TK-10 renal; 10 µM unless noted,112% (inactive)
same,growth,ACHN renal; 10 µM unless noted,90.6% (inactive)
same,growth,CAKI-1 renal; 10 µM unless noted,79.9% (inactive)
same,growth,A498 renal; 10 µM unless noted,115% (inactive)
same,growth,MOLT-4 leukemia; 10 µM unless noted,85.8% (inactive)
CCc1ccc(OC(=O)CCl)cc1,growth,SK-MEL-2 melanoma,99.9% (inactive)
same,growth,EKVX NSCLC; 10 µM unless noted,98.6% (inactive)
same,growth,SN12C renal; 10 µM unless noted,106% (inactive)
same,growth,UO-31 renal; 10 µM unless noted,88.6% (inactive)
same,growth,TK-10 renal; 10 µM unless noted,101% (inactive)
same,growth,ACHN renal; 10 µM unless noted,102% (inactive)
same,growth,CAKI-1 renal; 10 µM unless noted,101% (inactive)
same,growth,CCRF-CEM leukemia; 10 µM unless noted,104% (inactive)
same,growth,MOLT-4 leukemia; 10 µM unless noted,102% (inactive)
C/C(=C\c1ccccc1)C(O)C(=O)c1nc2ccc([N+](=O)[O-])cc2[nH]c1=O (stereo unspecified),growth,SK-MEL-2 melanoma,93.6% (inactive)
same,growth,EKVX NSCLC; 10 µM unless noted,92.6% (inactive)
same,growth,SN12C renal; 10 µM unless noted,90% (inactive)
same,growth,UO-31 renal; 10 µM unless noted,74.4% (inactive)
same,growth,TK-10 renal; 10 µM unless noted,109% (inactive)
same,growth,ACHN renal; 10 µM unless noted,81% (inactive)
same,growth,CAKI-1 renal; 10 µM unless noted,96% (inactive)
same,growth,CCRF-CEM leukemia; 10 µM unless noted,74.8% (inactive)
same,growth,MOLT-4 leukemia; 10 µM unless noted,91% (inactive)
COc1ccccc1OCC(O)CO (stereo unspecified),growth,SK-MEL-2 melanoma,98.3% (inactive) and 110% (inactive)
same,growth,EKVX NSCLC; 10 µM unless noted,102% (inactive) and 83.5% (inactive)
same,growth,SN12C renal; 10 µM unless noted,95.2% (inactive) and 103% (inactive)
same,growth,UO-31 renal; 10 µM unless noted,87.6% (inactive) and 96.4% (inactive)
same,growth,TK-10 renal; 10 µM unless noted,98% (inactive)
same,growth,ACHN renal; 10 µM unless noted,102% (inactive) and 110% (inactive)
same,growth,CAKI-1 renal; 10 µM unless noted,90.8% (inactive)
same,growth,CCRF-CEM leukemia; 10 µM unless noted,98.5% (inactive) and 97.1% (inactive)
same,growth,MOLT-4 leukemia; 10 µM unless noted,144% (inactive) and 121% (inactive)
O=C1C=CC(n2cc(F)c(=O)[nH]c2=O)O1 (stereo unspecified),growth,SK-MEL-2 melanoma,109% (inactive)
same,growth,EKVX NSCLC; 10 µM unless noted,93.3% (inactive)
same,growth,SN12C renal; 10 µM unless noted,64.4% (inactive)
same,growth,UO-31 renal; 10 µM unless noted,63.4% (inactive)
same,growth,TK-10 renal; 10 µM unless noted,75.7% (inactive)
same,growth,ACHN renal; 10 µM unless noted,56.5% (inactive)
same,growth,CAKI-1 renal; 10 µM unless noted,46.5% (inactive)
same,growth,CCRF-CEM leukemia; 10 µM unless noted,50.4% (inactive)
same,growth,MOLT-4 leukemia; 10 µM unless noted,54.4% (inactive)
CC(=O)/C(N=Nc1ccc(S(=O)(=O)c2ccc(N=N/C(C(C)=O)=C(/C)O)cc2)cc1)=C(\C)O,growth,SK-MEL-2 melanoma,117% (inactive)
same,growth,EKVX NSCLC; 10 µM unless noted,116% (inactive)
same,growth,SN12C renal; 10 µM unless noted,110% (inactive)
same,growth,UO-31 renal; 10 µM unless noted,83.5% (inactive)
same,growth,TK-10 renal; 10 µM unless noted,108% (inactive)
same,growth,ACHN renal; 10 µM unless noted,104% (inactive)
same,growth,CAKI-1 renal; 10 µM unless noted,100% (inactive)
same,growth,MOLT-4 leukemia; 10 µM unless noted,100% (inactive)
Cc1ccc2cccc([N+](=O)[O-])c2n1,growth,SK-MEL-2 melanoma,104% (inactive) and 111% (inactive)
same,growth,EKVX NSCLC; 10 µM unless noted,114% (inactive)
same,growth,SN12C renal; 10 µM unless noted,98.8% (inactive) and 100% (inactive)
same,growth,UO-31 renal; 10 µM unless noted,88.3% (inactive) and 73.6% (inactive)
same,growth,TK-10 renal; 10 µM unless noted,109% (inactive) and 111% (inactive)
same,growth,ACHN renal; 10 µM unless noted,105% (inactive) and 96.9% (inactive)
same,growth,CAKI-1 renal; 10 µM unless noted,96.5% (inactive) and 95.6% (inactive)
same,growth,CCRF-CEM leukemia; 10 µM unless noted,108% (inactive) and 95.3% (inactive)
same,growth,MOLT-4 leukemia; 10 µM unless noted,88.5% (inactive) and 89.3% (inactive)
CNc1ccc(Cl)cc1S(=O)(=O)c1ccccc1[N+](=O)[O-],growth,SK-MEL-2 melanoma,103% (inactive) and 85.6% (inactive)
same,growth,EKVX NSCLC; 10 µM unless noted,103% (inactive) and 94.5% (inactive)
same,growth,SN12C renal; 10 µM unless noted,89.8% (inactive) and 98.3% (inactive)
same,growth,UO-31 renal; 10 µM unless noted,91.8% (inactive) and 92.6% (inactive)
same,growth,TK-10 renal; 10 µM unless noted,99.7% (inactive) and 95% (inactive)
same,growth,ACHN renal; 10 µM unless noted,107% (inactive) and 97.9% (inactive)
same,growth,CAKI-1 renal; 10 µM unless noted,84.6% (inactive) and 41.1% (inactive)
same,growth,CCRF-CEM leukemia; 10 µM unless noted,84.9% (inactive) and 93.3% (inactive)
same,growth,MOLT-4 leukemia; 10 µM unless noted,85.6% (inactive) and 103% (inactive)
Cc1nc2c(=O)[nH]c(=S)[nH]c2[nH]c1=O,growth,SK-MEL-2 melanoma,102% (inactive) and 114% (inactive)
same,growth,EKVX NSCLC; 10 µM unless noted,102% (inactive) and 109% (inactive)
same,growth,SN12C renal; 10 µM unless noted,102% (inactive) and 97.1% (inactive)
same,growth,UO-31 renal; 10 µM unless noted,93.8% (inactive) and 87.3% (inactive)
same,growth,TK-10 renal; 10 µM unless noted,106% (inactive) and 119% (inactive)
same,growth,ACHN renal; 10 µM unless noted,103% (inactive) and 97.6% (inactive)
same,growth,CAKI-1 renal; 10 µM unless noted,94.4% (inactive) and 93.9% (inactive)
same,growth,CCRF-CEM leukemia; 10 µM unless noted,101% (inactive) and 104% (inactive)
same,growth,MOLT-4 leukemia; 10 µM unless noted,100% (inactive) and 103% (inactive)
